Inconclusive results are not listed. The source made the active and inactive calls. Calls come from the whole dose curve; as a rule, active = well fitted cell-killing curve with a large enough effect; inconclusive = small, poorly fitted or top-dose-only effect, or effect the other way; inactive = flat fitted curve, though single readings scatter. Where a SMILES comes first, the peptide text is derived from it. [ ]: non-standard residue; d: D form. The star is where a group is joined. AFC = O=c1cc(C(F)(F)F)c2ccc(N*)cc2o1; 2Abz = Nc1ccccc1C(=O)O
Experiments:
Assay in all cases: Primary qHTS to identify gynecologic anti-cancer compounds using libraries of approved drugs and bioactive compounds (AID 1345084); note: nearly all actives have a fitted effect of over 55% in size
CAOV3 = conditions: Gynecologic cancer cell panel viability, ATPlite luminescence, 48 h; series mostly up to 57.5 µM
Method in brief: (§1)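 Measured: luminescence after ATPlite addition (15 min, RT). Exposure: 48 h, 37 C, 5% CO2.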

CASKI = conditions: Gynecologic cancer cell panel viability, ATPlite luminescence, 48 h; series mostly up to 57.5 µM
Method in brief: as §1

Es-2 = conditions: Gynecologic cancer cell panel viability, ATPlite luminescence, 48 h; series mostly up to 57.5 µM
Method in brief: as §1

HeLa = conditions: Gynecologic cancer cell panel viability, ATPlite luminescence, 48 h; series mostly up to 57.5 µM
Method in brief: as §1

Hek293T = conditions: Gynecologic cancer cell panel viability, ATPlite luminescence, 48 h, control line for the selectivity index; series mostly up to 57.5 µM
Method in brief: as §1

JEG-3 = conditions: Gynecologic cancer cell panel viability, ATPlite luminescence, 48 h; series mostly up to 57.5 µM
Method in brief: as §1

OV90 = conditions: Gynecologic cancer cell panel viability, ATPlite luminescence, 48 h; series mostly up to 57.5 µM
Method in brief: as §1

PA-1 = conditions: Gynecologic cancer cell panel viability, ATPlite luminescence, 48 h; series mostly up to 57.5 µM
Method in brief: as §1

SKOV3 = conditions: Gynecologic cancer cell panel viability, ATPlite luminescence, 48 h; series mostly up to 57.5 µM
Method in brief: as §1

Tov-21-G = conditions: Gynecologic cancer cell panel viability, ATPlite luminescence, 48 h; series mostly up to 57.5 µM
Method in brief: as §1

Tov112D = conditions: Gynecologic cancer cell panel viability, ATPlite luminescence, 48 h; series mostly up to 57.5 µM
Method in brief: as §1

Measured: Potency

COc1ccc2c(c1O)OC[C@H]1c3ccc(O)cc3O[C@@H]21
inactive: all assays above

COC(=O)[C@]12C(=O)C(C)=C(O)[C@@]1(C)C(C)=CC1[C@@]34CC[C@@H](OC(C)=O)C(C)(C)C3[C@H](C[C@]12C)OC4=O (some centres not stated)
inactive: all assays above

CC(NCc1ccc(OCc2cccc(F)c2)cc1)C(N)=O (configuration not stated)
inactive: all assays above

COc1cc(/C=C/C(=O)OC2CC3CCC2(C)C3(C)C)ccc1O (configuration not stated)
inactive: all assays above

CCC(C)C1NC(=O)C2CCCN2C(=O)C(C(C)C)NC(=O)c2ccccc2NC(=O)C(Cc2ccc(O)cc2)NC(=O)C(C)NC(=O)C(C(C)O)NC1=O (configuration not stated) (cyclo([2Abz]VPITAY); configuration not given here)
inactive: all assays above

CC(C)N(C[C@H]1O[C@@H](n2cnc3c(N)ncnc32)[C@H](O)[C@@H]1O)C1CC(CCc2nc3ccc(C(C)(C)C)cc3[nH]2)C1 (some centres not stated)
inactive: all assays above

CCOc1c2c(c(OCC)c3ccccc13)C(=O)N(c1ccc(CC(=O)NS(=O)(=O)c3ccccc3)cc1)C2
inactive: all assays above

COc1ccc2c(c1)O[C@H](O[C@@H]1O[C@H](CO)[C@@H](O)[C@H](O)[C@H]1O)C(=O)N2
inactive: all assays above

CCOC(=O)c1ccc(N(C)c2csc(-c3ccccc3)n2)cc1
inactive: all assays above

CC(=O)N[C@@H](CC(C)C)C(=O)N[C@@H](CCC(=O)O)C(=O)N[C@@H](CCC(=O)O)C(=O)N[C@@H](CC(=O)O)C(=O)Nc1ccc2c(C(F)(F)F)cc(=O)oc2c1 (Ac-LEED-{AFC})
inactive: all assays above

COc1cc(C2c3cc(O)c(OC)cc3CC(CO)C2CO)ccc1O (configuration not stated)
inactive: all assays above

N#CC1C(=O)Nc2scc(-c3ccc(-c4ccccc4O)cc3)c2C1=O (configuration not stated)
inactive: all assays above

COc1cc(C2OCC3C(c4ccc(OC5OC(CO)C(O)C(O)C5O)c(OC)c4)OCC23)ccc1O (configuration not stated)
inactive: all assays above

C/C=C1\[C@H](O[C@@H]2O[C@H](CO)[C@@H](O)[C@H](O)[C@H]2O)OC=C(C(=O)OC)[C@H]1CC(=O)OC
inactive: all assays above

C=C1C[C@@]23CC[C@@H]4[C@](C)(C(=O)O)CCC[C@@]4(C)C2=CC[C@H]1C3
inactive: all assays above

NC1CCC(N[C@@H]2C[C@H]2c2ccccc2)CC1 (some centres not stated)
inactive: all assays above

C=C1[C@@H]2[C@H]3OC(=O)C(=C)[C@@H]3CC[C@@](C)(O)[C@@H]2C[C@@H]1O[C@@H]1O[C@H](CO)[C@@H](O)[C@H](O)[C@H]1O
inactive: all assays above

CC1(CO)CC2C(O)C(=O)C3(CO)CC3(C)C2C1 (configuration not stated)
inactive: all assays above

C/C(=C\CCC(C(=O)O)C1CCC2(C)C3=C(CCC12C)C1(C)CCC(=O)C(C)(C)C1CC3)C(=O)O (configuration not stated)
inactive: all assays above

N#Cc1ccnc(N2C(=O)CC[C@H]2C(=O)N(c2cncc(F)c2)[C@H](C(=O)NC2CC(F)(F)C2)c2ccccc2Cl)c1
inactive: all assays above

O=C(/C=C/c1ccccc1)OCC1=CC[C@@H]2C(C(=O)O)=CO[C@@H](O[C@@H]3O[C@H](CO)[C@@H](O)[C@H](O)[C@H]3O)[C@H]12
inactive: all assays above

O=C(C1CC1)N1CC[C@@H](Cc2n[nH]c(=O)n2-c2ccc(-c3ccc4occc4c3)cc2)C1
inactive: all assays above

C=C1CC23CCC4[C@@](C)(CCC[C@@]4(C)C(=O)O)C2CCC1C3 (some centres not stated)
inactive: all assays above

C=C1C2=CC(O)C(C)C1(C)CC/C(C)=C/CCC1(C)OC1C2=O (configuration not stated)
inactive: all assays above

NC(=O)c1cccc(-c2cc(O)cc(OC(=O)NC3CCCCC3)c2)c1
inactive: all assays above

c1ccc(Cc2ncc3c(n2)CCNCC3)cc1
inactive: all assays above

C[C@H]1C[C@H]2[C@@H]3CCC4=CC(=O)C=C[C@]4(C)[C@@]3(F)[C@@H](O)C[C@]2(C)[C@@]1(O)C(=O)COP(=O)(O)O
inactive: all assays above

CCc1cc2c(=O)c(-c3nc4ccccc4s3)coc2c(CN2CCCCC2)c1O
inactive: all assays above

CC(=O)OC1C=C(C(=O)O)C2(CO)CCC(C)C(C)(CCc3ccoc3)C2C1 (configuration not stated)
inactive: all assays above

CC1(C)O[C@@]2(C)CC[C@@H]1C[C@@H]2OC1OC(CO)C(O)C(O)C1O (some centres not stated)
inactive: all assays above

COC(=O)C1=CO[C@@H](O[C@@H]2O[C@H](CO)[C@@H](O)[C@H](O)[C@H]2O)[C@@H]2[C@@H](C)[C@@H](O)C[C@H]12
inactive: all assays above

C=CC(C)(C)C12CC3C(=O)NC(Cc4cnc[nH]4)C(=O)N3C1Nc1ccccc12 (configuration not stated)
inactive: all assays above

Source: PubChem BioAssay (NCATS)
